Measured values: PubChem BioAssay

Experiment: Her2 expression decrease, cell viability multiplex – SKBR3 breast tumor cells, AlphaScreen, ATP viability, primary screen (AID 461);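 further: percent of carrier control wells set as 100% viability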
Conditions: SKBR3 Her2 protein level, 18-24 h, measured here: SKBR3 viability, ATP luminescence, at 10 µM

| Structure (SMILES) | viability |
| --- | --- |
| CCCNCC(O)COc1ccccc1C(=O)CCc1ccccc1 (configuration not stated) | 97% |
| CC(C)(S)[C@@H](N)C(=O)O | 102% |
| CC(=O)OCC(=O)[C@@]1(O)CC[C@H]2[C@@H]3CCC4=CC(=O)C=C[C@]4(C)[C@@]3(Cl)[C@@H](Cl)C[C@@]21C | 114% |
| CCOC(=O)CCC(=O)O[C@H]1[C@H](O[C@@H]2[C@@H](C)[C@H](O[C@H]3C[C@@](C)(OC)[C@@H](O)[C@H](C)O3)[C@@H](C)C(=O)O[C@H](CC)[C@@](C)(O)[C@H](O)[C@@H](C)C(=O)[C@H](C)C[C@@]2(C)O)O[C@H](C)C[C@@H]1N(C)C | 97% |
| CC(C)[N+](C)(CCOC(=O)C1c2ccccc2Oc2ccccc21)C(C)C | 108% |
| O=c1n(CCCN2CCN(c3cccc(Cl)c3)CC2)nc2ccccn12 | 81% |
| CN(C)CCOC(C)(c1ccccc1)c1ccccn1 (configuration not stated) | 79.5% |
| Nc1ccc(S(=O)(=O)NC(=O)c2ccccc2)cc1 | 104% |
| Nc1ccc2[nH]ncc2c1 | 80.5% |
| CCCCOc1ccc(OCCCN2CCOCC2)cc1 | 96.5% |
| Nc1nc(F)nc2c1ncn2[C@@H]1O[C@H](CO)[C@@H](O)[C@@H]1O | 97% |
| CC(C)(C)NC[C@H](O)COc1nsnc1N1CCOCC1 | 112% |
| CCCn1c(=O)[nH]c(=O)c2[nH]cnc21 | 104% |
| CC(COc1ccccc1)NC(C)C(O)c1ccc(O)cc1 (configuration not stated) | 97% |
| Cc1cc(NC(=O)C2=C(O)c3ccccc3S(=O)(=O)N2C)no1 | 96.5% |
| CCN(CC)CC#CCOC(=O)C(O)(c1ccccc1)C1CCCCC1 (configuration not stated) | 82% |
| CN1CCN2c3ccccc3Cc3ccccc3C2C1 (configuration not stated) | 82.5% |
| O=C(O)Cc1cc(I)c(Oc2ccc(O)c(I)c2)c(I)c1 | 89% |
| CC(=O)N[C@@H](CS)C(=O)O | 105% |
| CN(CCO)CC(O)Cn1cnc2c1c(=O)n(C)c(=O)n2C (configuration not stated) (tested in a mixture with another compound) | 87% |
| N=c1c[n+](N2CCOCC2)[n-]o1 | 114% |
| OCCN(CCO)c1nc(N2CCCCC2)c2nc(N(CCO)CCO)nc(N3CCCCC3)c2n1 | 117% |
| CC(=O)NS(=O)(=O)c1ccc(N)cc1 | 118% |
| C[C@]12CC[C@@H]3c4ccc(OS(=O)(=O)O)cc4CC[C@H]3[C@@H]1CCC2=O | 87% |
| CN(C)CCOc1ccccc1Cc1ccccc1 | 88.5% |
| CC(=O)OCC(=O)[C@@]1(O)[C@H](C)C[C@H]2[C@@H]3CCC4=CC(=O)C=C[C@]4(C)[C@@]3(F)[C@@H](O)C[C@@]21C | 118% |
| c1ccc2[nH]c(-c3cscn3)nc2c1 | 106% |
